Results as given in the supplement of paper PMC10105736.

What was measured:
Assay in all cases: MAPPIT interaction score (arbitrary units); higher = stronger binary interaction signal, active = hit call of the paper;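 active = MAPPIT score above the 99th percentile of random reference set scores in the same batch; inactive = at or below it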
[1] = molecular target: MagR; details: MAPPIT configuration: N-N; pair source set: Lit-BS-16
[2] = molecular target: Polr1B; details: MAPPIT configuration: N-N; pair source set: DPIM
[3] = molecular target: pav; details: MAPPIT configuration: N-N; pair source set: DPIM
[4] = molecular target: MYPT-75D; details: pair source set: Lit-BM-16
[5] = molecular target: Mbs; details: MAPPIT configuration: N-N; pair source set: Lit-BM-16
[6] = molecular target: Nop17l; details: MAPPIT configuration: N-N; pair source set: Lit-BM-16
[7] = molecular target: Tm1; details: MAPPIT configuration: N-C; pair source set: Lit-BM-16
[8] = molecular target: Zasp66; details: pair source set: Lit-BM-16
[9] = molecular target: elm; details: MAPPIT configuration: N-N; pair source set: Lit-BS-16
[10] = molecular target: Mzt1; details: MAPPIT configuration: N-N; pair source set: RRS
[11] = molecular target: Lcp1; details: MAPPIT configuration: N-N; pair source set: DPIM

Measured: MAPPIT interaction score
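Also: HEK293T cells with Epo stimulation, STAT-responsive firefly luciferase reporter, fold induction versus unstimulated cells divided by the larger fold induction of two negative controls lacking either bait or prey.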

B1: Hakai (protein)
chain: MDTEEVKRGRGRGRGTRARGRGRGRGRGRGKKIDDSSIADAAALAASSCAALEDSPGRLDASEDSVMQELDKDGELETPGALEEPLPHGALGAVAASGNMTPATQQPQVLQQVPPPVMSQTTISLSLARAVDMEADISQLEAPTFTTLSRGPPEPMLRLKWNHKVSLIGEKVLNPMIHCCDQCDKPILVYGRMIPCKHVFCLKCARAEPIKSCPRCTDKVLRVEQSGLGTVFMCTHGGSRYGSSGCRRTYLSQRDLQAHINHRHVAPQPPPLQPQPQLSAMAEQPKMTDLGGVGLGLELHKQRKLSESSVPISVSASIASRPVLSRLPLTGGVGNIGSIGSIPPPGSAAAAQNAIHGGHSTLTLANLTRINNANAQECHQGKASLHHTLKKGTPHQSESVADASYYSSVLASFGSAAGNPGSGPPGGGATAAAQPANPSGSHSAVGPGALIGGSTDAPTGGSSGNWQQSQYYR
inactive: [1] 2.01 | [2] 0.0868 | [3] 0.0448

B2: flw (protein)
chain: MGDFDLNVDSLIQRLLEMRSCRTGKQVQMTEAEVRGLCLKSREIFLQQPILLELEAPLIICGDIHGQYTDLLRLFEYGGFPPAANYLFLGDYVDRGKQSLETICLLLAYKIKYPENFFLLRGNHECASINRIYGFYDECKRRYNVKLWKTFTDCFNCLPVAAIIDEKIFCCHGGLSPDLQGMEQIRRLMRPTDVPDTGLLCDLLWSDPDKDVQGWGENDRGVSFTFGVDVVSKFLNRHELDLICRAHQVVEDGYEFFARRQLVTLFSAPNYCGEFDNAGGMMTVDDTLMCSFQILKPSEKKAKYLYSGMNSSRPTTPQRSAPMLATNKKK
inactive: [4]; MAPPIT configuration: N-C 0.517 | [4]; MAPPIT configuration: N-N -0.255 | [5] -0.0767 | [6] -0.464 | [7] 1.19 | [8]; MAPPIT configuration: N-C 0.478 | [8]; MAPPIT configuration: N-N 0.558 | [9] -0.48

B3: Ror (protein)
chain: MNKYSAFIVCISLVLLFTKKDVGSHNVDSRIYGFQQSSGICHIYNGTICRDVLSNAHVFVSPNLTMNDLEERLKAAYGVIKESKDMNANCRMYALPSLCFSSMPICRTPERTNLLYFANVATNAKQLKNVSIRRKRTKSKDIKNISIFKKKSTIYEDVFSTDISSKYPPTRESENLKRICREECELLENELCQKEYAIAKRHPVIGMVGVEDCQKLPQHKDCLSLGITIEVDKTENCYWEDGSTYRGVANVSASGKPCLRWSWLMKEISDFPELIGQNYCRNPGSVENSPWCFVDSSRERIIELCDIPKCADKIWIAIVGTTAAIILIFIIIFAIILFKRRTIMHYGMRNIHNINTPSADKNIYGNSQLNNAQDAGRGNLGNLSDHVALNSKLIERNTLLRINHFTLQDVEFLEELGEGAFGKVYKGQLLQPNKTTITVAIKALKENASVKTQQDFKREIELISDLKHQNIVCILGVVLNKEPYCMLFEYMANGDLHEFLISNSPTEGKSLSQLEFLQIALQISEGMQYLSAHHYVHRDLAARNCLVNEGLVVKISDFGLSRDIYSSDYYRVQSKSLLPVRWMPSESILYGKFTTESDVWSFGVVLWEIYSYGMQPYYGFSNQEVINLIRSRQLLSAPENCPTAVYSLMIECWHEQSVKRPTFTDISNRLKTWHEGHFKASNPEM
inactive: [10] -0.491

B4: B52 (protein)
chain: MVGSRVYVGGLPYGVRERDLERFFKGYGRTRDILIKNGYGFVEFEDYRDADDAVYELNGKELLGERVVVEPARGTARGSNRDRYDDRYGGRRGGGGGRYNEKNKNSRSSSRYGPPLRTEYRLIVENLSSRVSWQDLKDYMRQAGEVTYADAHKQRRNEGVVEFASLSDMKTAIEKLDDTELNGRRIHLVEDRRGGRSGGGGGSGRGRSRSSSSRSRSRSRRRSRSRRSSHSRSKSRSRSKSRGGRSKSKSPVKSRSRSRSRSNKSRDVSKSKSKSHSRTRSRSPKRERDSRSRSRSVSKRESRSRSRSKSIHRDSRSRPPTVSFKSSFYKFTTMPFFCSDRSASAENKSRSRSRSRSASPKNGNASPDRNNESMDD
inactive: [11] -0.142
